This note sets out measurements from PubChem BioAssay (NCATS).

The target of test [1] is Cytochrome P450 2D6 (Homo sapiens) (UniProt P10635). Kind of test: Cytochrome P450 family 2 subfamily D member 6 (CYP2D6) small molecule antagonists: luciferase biochemical (cell-free) qHTS assay (AID 1645840). Also: nearly all actives have a fitted effect of over 55% in size. Also: potency is read from the fitted curve at half-maximal effect. Summed up:
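P450-Glo luminescent screen: recombinant CYP2D6 enzyme–proluciferin substrate mix preincubated with compound 10 min at room temperature, then NADPH regeneration added for 1 h at room temperature. Detection reagent added for 20 min; luciferin light read as relative luminescence units.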
On the technique in general: qHTS replaces the single test concentration by a dilution series.

Test [2] has as its target Cytochrome P450 2C9 (Homo sapiens) (UniProt P11712). Kind of test: Cytochrome P450 family 2 subfamily C member 9 (CYP2C9) small molecule antagonists: luciferase biochemical (cell-free) qHTS assay (AID 1645842). Also: nearly all actives have a fitted effect of over 55% in size. Also: potency is read from the fitted curve at half-maximal effect. Summed up: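 Luminescence, after 20 min with luciferin detection reagent, reflected CYP2C9 turnover during a 1 h NADPH-driven reaction at 37C. Enzyme-substrate mix contained 0.4% bovine serum albumin and was preincubated with compound 10 min at room temperature.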

Test [3] deals with N-terminal Xaa-Pro-Lys N-methyltransferase 1 (Homo sapiens) (UniProt Q9BV86). The test can be described thus: Confirmatory qHTS for Inhibitors of N-terminal methyltransferase 1 (NTMT1): MTaseGlo Assay (AID 1645874; active = well fitted curve in the direction sought with a large enough effect; an effect the other way counts as inactive or inconclusive; also: nearly all actives have a fitted effect of over 65% in size; also: potency is read from the fitted curve at half-maximal effect). In outline: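 qHTS format: NTMT1 125 nM, SAM 100 uM, peptide SPKRIA 1 uM final; 15 min compound preincubation, 30 min reaction at room temperature. MTase-Glo luminescence.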
N-terminal Xaa-Pro-Lys N-methyltransferase 1 (Homo sapiens), sequence (Q9BV86 whole entry, looked up): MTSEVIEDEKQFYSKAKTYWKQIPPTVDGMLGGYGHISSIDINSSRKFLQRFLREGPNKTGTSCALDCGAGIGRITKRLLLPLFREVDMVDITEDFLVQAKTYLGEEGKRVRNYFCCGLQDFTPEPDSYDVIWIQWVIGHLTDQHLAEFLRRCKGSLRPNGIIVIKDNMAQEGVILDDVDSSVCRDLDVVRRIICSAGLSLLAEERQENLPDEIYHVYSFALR

The nature of test [4]: Primary qHTS for inhibitors of nuclear receptor binding SET domain protein 2 (NSD2) in an isogenic RCH-ACV NSD2 p.E1099K mutant (9B) (AID 1645876; active = well fitted curve in the direction sought with a large enough effect; an effect the other way counts as inactive or inconclusive; also: nearly all actives have a fitted effect of over 70% in size; also: potency is read from the fitted curve at half-maximal effect).
The nature of test [5]: Primary qHTS for inhibitors of nuclear receptor binding SET domain protein 2 (NSD2) in an RCH-ACV wild type WT cells (2C) (AID 1645877; active = well fitted curve in the direction sought with a large enough effect; an effect the other way counts as inactive or inconclusive; also: nearly all actives have a fitted effect of over 70% in size; also: potency is read from the fitted curve at half-maximal effect).
Test [6] deals with Cytochrome P450 3A4 (Homo sapiens) (UniProt P08684). Kind of test: Cytochrome P450 family 3 subfamily A member 4 (CYP3A4) small molecule antagonists: luciferase qHTS assay (AID 1645841). Also: nearly all actives have a fitted effect of over 45% in size. In outline:
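P450-Glo CYP3A4 enzyme with proluciferin substrate preincubated 10 min with compound at room temperature, then NADPH regeneration 1 h. Luciferin detection reagent added for 20 min; luminescence recorded. Ketoconazole positive control.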

Molecules are shown by their SMILES. Where “and” joins values, the source holds several entries; their conditions need not be identical. Equal values may be shown once. Results filed as inconclusive are left out. More than one record can exist for a structure, and the calls need not agree. Calls of active or inactive are those of the source. Unless noted, calls follow the shape of the dose curve; as a rule, active = well fitted curve in the direction sought with a large enough effect in the repeat runs; inconclusive = weak or mixed curves; inactive = no such curve, though single readings can be large; an effect the other way counts as inactive or inconclusive.

Cytochrome P450 2C9 (Homo sapiens), sequence (P11712 whole entry, looked up): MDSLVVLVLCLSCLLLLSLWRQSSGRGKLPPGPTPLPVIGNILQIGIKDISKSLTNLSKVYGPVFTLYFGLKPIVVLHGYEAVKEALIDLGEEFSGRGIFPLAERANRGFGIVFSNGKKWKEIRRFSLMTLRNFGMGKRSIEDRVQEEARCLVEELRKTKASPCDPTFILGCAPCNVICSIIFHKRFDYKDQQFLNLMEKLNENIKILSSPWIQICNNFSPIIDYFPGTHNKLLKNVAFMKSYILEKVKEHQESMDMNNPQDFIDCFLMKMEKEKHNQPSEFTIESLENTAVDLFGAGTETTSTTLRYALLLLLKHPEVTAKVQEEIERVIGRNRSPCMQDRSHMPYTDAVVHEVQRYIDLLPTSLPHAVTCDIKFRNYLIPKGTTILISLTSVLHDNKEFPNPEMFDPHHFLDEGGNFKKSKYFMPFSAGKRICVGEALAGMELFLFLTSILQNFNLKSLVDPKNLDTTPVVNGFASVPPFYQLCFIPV
Cytochrome P450 2D6 (Homo sapiens), sequence (P10635 whole entry, looked up): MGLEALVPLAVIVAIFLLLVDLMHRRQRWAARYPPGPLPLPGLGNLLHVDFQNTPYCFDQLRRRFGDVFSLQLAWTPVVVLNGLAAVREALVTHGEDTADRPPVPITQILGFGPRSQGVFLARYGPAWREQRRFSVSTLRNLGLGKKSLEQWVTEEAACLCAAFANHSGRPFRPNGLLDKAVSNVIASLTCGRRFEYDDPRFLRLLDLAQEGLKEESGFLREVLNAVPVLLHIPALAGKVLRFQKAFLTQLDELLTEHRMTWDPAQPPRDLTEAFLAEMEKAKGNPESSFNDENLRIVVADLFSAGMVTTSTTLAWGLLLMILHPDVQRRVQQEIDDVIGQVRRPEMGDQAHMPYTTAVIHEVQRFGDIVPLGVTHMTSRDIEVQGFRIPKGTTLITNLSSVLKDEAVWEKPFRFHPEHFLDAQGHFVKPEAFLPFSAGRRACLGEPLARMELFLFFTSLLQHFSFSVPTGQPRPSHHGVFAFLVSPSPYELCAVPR
Cytochrome P450 3A4 (Homo sapiens), sequence (P08684 whole entry, looked up): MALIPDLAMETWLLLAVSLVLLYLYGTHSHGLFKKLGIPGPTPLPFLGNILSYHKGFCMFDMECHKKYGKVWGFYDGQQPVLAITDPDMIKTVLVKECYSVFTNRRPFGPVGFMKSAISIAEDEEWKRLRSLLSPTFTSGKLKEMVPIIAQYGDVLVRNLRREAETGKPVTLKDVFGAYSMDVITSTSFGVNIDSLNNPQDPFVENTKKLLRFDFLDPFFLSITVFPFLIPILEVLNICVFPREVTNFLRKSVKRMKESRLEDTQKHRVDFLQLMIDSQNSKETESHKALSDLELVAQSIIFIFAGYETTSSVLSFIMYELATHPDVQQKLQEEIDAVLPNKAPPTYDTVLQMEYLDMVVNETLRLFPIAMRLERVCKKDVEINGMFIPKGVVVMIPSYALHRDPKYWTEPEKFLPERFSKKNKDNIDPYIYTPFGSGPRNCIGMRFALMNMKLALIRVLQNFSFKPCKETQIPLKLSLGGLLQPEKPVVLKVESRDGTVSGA

`Fc1ccc(CNc2ncnc3ccc(F)cc23)cc1`: the Potency in test [1] was 16.9 µM (active); in test [2], 8.49 µM (active).

In the case of `COc1cc2ncnc(Nc3cc(Br)c(O)c(Br)c3)c2cc1OC`, in test [1], the Potency entry was “inactive”.

As for `CCN1CCC(n2cc(CNc3cc(Cl)c4ncc(C#N)c(Nc5ccc(F)c(Cl)c5)c4c3)nn2)CC1`, the Potency in test [1] was 12 µM (active); in test [2], 7.56 µM (active); in test [3], 10 µM (active); in test [4], 23.5 µM (active); in test [5], 18.6 µM (active).

Take `COC(=O)N1CCN(Cc2cccc(NC(=O)Nc3ccc(C)nc3)c2F)CC1`: the Potency entry in test [1] was “inactive”.

On to `Clc1ccc(C2(c3ccc(-c4cn[nH]c4)cc3)CCNCC2)cc1`, for which the Potency in test [1] is 3.38 µM (active); in test [2], 1.2 µM (active); in test [4], 3.65 µM (active) and 3.72 µM (active); in test [5] it was 1.83 µM (active) and 2.35 µM (active).

In the case of `CCOC(=O)N1c2ccc(C(F)(F)F)cc2[C@@H](N(Cc2cc(C(F)(F)F)cc(C(F)(F)F)c2)C(=O)OC)C[C@H]1CC`, the Potency entry in test [1], in test [2], in test [4] and in test [5] was “inactive” in each case.

Turning to `C[C@@H]1CCO[C@H]2Cn3cc(C(=O)NCc4ccc(F)cc4F)c(=O)c(O)c3C(=O)N12`, the Potency entry in test [1] and in test [2] was “inactive” in each case. The Potency in test [4] is 20.5 µM (active).

For `OC[C@H]1O[C@@H](OCCc2ccc(O)cc2)[C@H](O)[C@@H](O)[C@H]1O`, the Potency result in test [1] and in test [2] was “inactive” in each case.

In the case of `Clc1ccc(COC(Cn2ccnc2)c2ccc(Cl)cc2Cl)c(Cl)c1` (centres undefined), the results for the Potency in test [1] and in test [2] were 1.07 µM (active) and 0.19 µM (active), respectively.

Consider `Cc1cc(-c2ncc(CC(=O)Nc3ccc(-c4cnccn4)cn3)cc2C)ccn1`, for which the Potency result in test [1], in test [2] and in test [3] was “inactive” each time.

For the compound `COc1cc(Nc2nc3ccccc3nc2NS(=O)(=O)c2ccc(NC(=O)c3ccc(C)c(OC)c3)cc2)cc(OC)c1`, the Potency result in test [1], in test [4] and in test [5] was “inactive” throughout. Besides, the Potency in test [2] is 7.56 µM (active).

For the compound `Cc1cnc(-c2cc(N3CCN(C(=O)CCS(C)(=O)=O)CC3)ncc2Cl)c(C)c1`, the Potency result in test [1], in test [4] and in test [5] was “inactive” in each case. The Potency in test [2] was 21.3 µM (active).

With `O=C(c1ccc(F)c(F)c1Nc1ccc(I)cc1F)N1CC(O)([C@H]2CCCCN2)C1`, the Potency in test [1] is 3.01 µM (active). Further, the Potency entry in test [2] was “inactive”.

As for `Cc1nc2c([nH]1)CCN(C(=O)c1ccc(NC(=O)c3ccccc3-c3ccccc3)cc1)c1ccccc1-2`, the Potency in test [1] was 4.77 µM (active). In addition, the Potency entry in test [2] is “inactive”.

On to `Cc1cccc2c1CC[C@H](CN1CCC(c3c(Cl)cccc3Cl)CC1)C[C@@H]2O`, for which the Potency in test [1] was 2.13 µM (active); in test [2], 9.52 µM (active); in test [4], 10.3 µM (active); in test [5], 7.28 µM (active).

For `C[C@H](c1ccc(F)cc1CCCC(=O)O)N(c1cc(F)ccc1F)S(=O)(=O)c1ccc(Cl)cc1`, the Potency in test [1] is 16.9 µM (active); in test [2], 8.49 µM (active).

Turning to `CN(C)c1nc(Cc2ccc(NC(=O)c3ccc(C(F)(F)F)cc3)cc2)nc(N(C)C)c1CC(=O)O`, the Potency result in test [1], in test [2], in test [4] and in test [5] was “inactive” in each case.

Consider `CCNC(=O)Nc1ccc(Oc2ncnc(N)c2C=NOC)cc1Cl`, for which the Potency result in test [1] and in test [2] was “inactive” throughout.

Regarding `CC(C)(OCc1nn(Cc2ccccc2)c2ccccc12)C(=O)O`, the Potency entry in test [1], in test [2], in test [4] and in test [5] was “inactive” throughout. In test [6], the compound was classed as inactive.

In the case of `Cc1nc(C(=O)NCC(=O)O)c(O)c2ccc(Oc3ccccc3)cc12`, the Potency result in test [1], in test [2] and in test [4] was “inactive” in each case.

As for `CCNC(=O)c1noc(-c2cc(C(C)C)c(O)cc2O)c1-c1ccc(CN2CCOCC2)cc1`, the Potency is 1.34 µM (active) in test [1]; 2.39 µM (active) in test [2]; 18.3 nM (active) and 11.8 nM (active) in test [4]; 18.3 nM (active) and 13.2 nM (active) in test [5]. Moreover, the Potency entry in test [3] was “inactive”.

`c1ccc(CNc2nc(N3CCOc4ccccc43)nc3c2CCCC3)cc1`: the Potency in test [1] is 3.01 µM (active); in test [2], 1.9 µM (active).

As for `CC(C)(C)c1nc(-c2cccc(NS(=O)(=O)c3c(F)cccc3F)c2F)c(-c2ccnc(N)n2)s1`, the Potency result in test [1] is “inactive”. Moreover, the Potency is 6.74 µM (active) in test [2], 5.9 µM (active) in test [4] and 4.68 µM (active) in test [5].

Consider `Cc1ccccc1C(C(=O)NC1CCCCC1)N(C(=O)CNc1ccc(C#N)cc1)c1cccc(F)c1` (centres undefined), for which the Potency entry in test [1], in test [4] and in test [5] was “inactive” each time. For the same compound, the Potency in test [2] is 1.34 µM (active).

Regarding `C[C@@H](NC(=O)c1ncnc(N)c1Cl)c1ncc(C(=O)Nc2cc(C(F)(F)F)c(Cl)cn2)s1`, the Potency result in test [1] is “inactive”.

Turning to `Cc1cnc(Nc2cccc(CN3CCOCC3)c2)nc1Nc1cccc(S(=O)(=O)NC(C)(C)C)c1`, the Potency in test [1] was 15.1 µM (active); in test [2] it was 5.35 µM (active); in test [4], 0.515 µM (active); in test [5] it was 0.515 µM (active).

Take `CN(C)c1ccc(-c2nc3ncc(Cl)c(N4CCN(CC(=O)Nc5nccs5)CC4)c3[nH]2)cc1`: the Potency entry in test [1] was “inactive”. Moreover, the Potency in test [2] was 0.536 µM (active).

Take `O=S(=O)(O)c1ccc2cc(N=Nc3cc(S(=O)(=O)O)c4cccnc4c3O)ccc2c1`: the Potency result in test [1], in test [2], in test [4] and in test [5] was “inactive” each time.

For the compound `c1ccc(-c2oc3ncnc(NC[C@@H]4CCCO4)c3c2-c2ccccc2)cc1`, the Potency in test [1] is 10.7 µM (active); in test [2] it was 7.56 µM (active); in test [3], 8.91 µM (active); in test [5] it was “inactive and 18.3 µM (active)”. For the same compound, in test [4], the Potency entry was “inactive”.

Regarding `CNC(=O)[C@H](Cc1ccccc1)NC(=O)[C@H](CC(C)C)[C@H](CSc1cccs1)C(=O)NO`, the Potency result in test [1], in test [2], in test [4] and in test [5] was “inactive” each time.
